Wnt bcat act – activators of Wnt/beta-catenin signaling | Wnt/beta-catenin reporter cell assay, activator, plate reader | actives 1.2% (n = 300,000) | activation, % at 9.35 µM; in the data active means activation above about 30%, passing the limit was not always enough; inconclusive means no clear call, values can overlap the other calls;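 further: 0% = neutral control wells and 100% = positive control wells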
MITF TRPM1 HTS – activators of MITF-driven TRPM1 promoter activity in SK-MEL-5 cells | actives 0.75% (n = 300,000) | activation, % at 12.5 µM | AID 588334 | SK-MEL-5 TRPM1-promoter luciferase, 24 h; % of positive control, neutral wells = 0;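 active means mean activation of at least 80% with every replicate also reaching 80%; inconclusive means mean reaches 80% but some replicate falls short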;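 further: 0% = neutral control wells and 100% = parthenolide positive control wells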
esBAF inh – blocks esBAF chromatin remodeling in mouse ES cells; Bmi1-luciferase knock-in reporter, 24 h; 100% = twice the neutral-well signal; reporter increase, % at 12.5 µM; actives 2% (n = 350,000); AID 602393; in the data active means activation above about 40%; inconclusive means no clear call, values can overlap the other calls;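 further: 0% = median of the plate's neutral control wells and 100% = double that signal; a rise in the Bmi1 reporter signal indicates esBAF inhibition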
C2C12 statin – protects C2C12 myotubes from simvastatin toxicity. ATP luminescence, 48 h; scaled: DMSO 0, geranylgeraniol control 100. rescue of ATP level, % at 7.49 µM. actives 0.78% (n = 330,000);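 active means mean ATP rescue above about 67%, or every replicate alone reaching that limit, limit read from the data, passing the limit was not always enough; inconclusive means no clear call, values can overlap the other calls; inactive means mean under the limit and some replicate under it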;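 further: myotubes were challenged with 10 µM simvastatin during compound exposure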
GAA850 FXN act – activators of GAA850 frataxin (FXN) promoter. activation, % at 6 µM. AID 540364. HEK293 lucGAA850 FXN promoter luciferase reporter, 24 h; percent of 10 µM SAHA response. actives 0.56% (n = 360,000);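 active means activation above the average of all compounds screened plus 3 SD, cutoff fixed separately per campaign, cut at about 7.5% in these data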;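 further: 0% = DMSO wells and 100% = 10 µM SAHA wells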
* hit, by the source's call; ? = inconclusive; . = not tested or not shown. Only some compounds are listed: those with a hit (about 3.3% of all), similar ones and a draw of the others.

SMILES	Wnt bcat act	MITF TRPM1 HTS	esBAF inh	C2C12 statin	GAA850 FXN act
O=S(=O)(c1cccs1)N1CCCc2cccc(O)c21	48*	95*	45*	-2	4
CC(C)C(=O)Nc1ccc(NC(=O)c2ccc3c(c2)OCO3)cc1	-2	7	-9	-26	-4
Cc1ccccc1-c1nnc(SCC(=O)NC2CCCCC2)o1	4	20	-4	78*	-3
Cn1c(CNc2ccc(F)cc2)nc2ccccc21	6	.	69*	1	7
O=C(NCc1cccc(F)c1)[C@H]1[C@H](CO)[C@H]2Cn3c(cccc3=O)[C@@H]1N2C(=O)c1cnccn1	.	.	1	-20	.
Fc1ccccc1COc1ccc(-c2nnn(Cc3ccccc3F)n2)cc1	-2	17	3	120*	2
COc1cccc(NC(=O)N(C)C[C@@H]2Oc3ncc(C#Cc4ccncc4)cc3C(=O)N([C@@H](C)CO)C[C@@H]2C)c1	.	.	-8	8	.
c1ccc(-c2nc3ccccn3c2-c2ccccc2)cc1	43*	-4	.	.	2
CN(C)C(=O)C[C@@H]1CC[C@@H]2[C@H](COC[C@H](O)CN2CC2CC2)O1	.	.	-2	-5	.
CO[C@@H]1CN(C)C(=O)c2ccc(NC(=O)NC(C)C)cc2OC[C@@H](C)N(Cc2cncnc2)C[C@H]1C	.	.	-1	8	.
COc1ccc(CN(C)C[C@@H]2Oc3ccc(NS(=O)(=O)c4ccc(Cl)cc4)cc3CC(=O)N([C@@H](C)CO)C[C@@H]2C)cc1	.	.	0	11	.
O=S(=O)(NCCSc1nnnn1-c1ccccc1)c1cccs1	8	14	53*	.	1
Cn1c(=S)oc2ccccc21	-2	-1	-4	89*	1
C(=NN1CCCCCC1)c1ccccc1	9	21	.	1	-2
COc1ccc(OCc2cc(C(=O)N(C)CCC3CCOCC3)no2)c(Cl)c1	22	68	58*	10	3
COCCCN1C(=O)C(=O)/C(=C(/O)c2ccc(OC)cc2)C1c1cccc(OC)c1 (stereo not given)	.	6	-4	125*	1
COCCNC(=O)c1c(CSc2ccccc2)noc1C(=O)NCc1ccccc1	10	-1	9	-3	1
CCCc1cn(CC[C@H]2CC[C@@H](NS(=O)(=O)c3ccccc3Cl)[C@H](CO)O2)nn1	.	.	0	0	.
COc1ccc(S(=O)(=O)Nc2ccc3c(c2)C(=O)N([C@@H](C)CO)C[C@H](C)[C@H](CN(C)C(=O)c2ccccc2)OCCCC[C@H](C)O3)cc1	.	.	1	-48	.
C[C@H](CO)N1C[C@H](C)[C@H](CN(C)Cc2ccncc2)Oc2c(NC(=O)C3CC3)cccc2C1=O	.	.	2	-15	.
CCN(CC)C(=O)c1scc2c1OCCO2	.	11	-2	120*	-3
C=CCOc1ccc(/C=N/Nc2ccccn2)cc1OC	-1	?	64*	-8	7
COC(=O)[C@H](CC(C)C)NS(=O)(=O)c1ccccc1	-1	-7	0	80*	3
CCOC(=O)c1ccc2ncc(-c3ccccc3)nc2c1	12	111*	.	.	6
CS(=O)(=O)N1CCc2cc(C(=O)OCC(=O)c3ccccc3)ccc21	.	8	51*	8	4
SMILES	Wnt bcat act	MITF TRPM1 HTS	esBAF inh	C2C12 statin	GAA850 FXN act
Cc1ccc2nc(SCC(=O)c3ccccc3)nc(=O)n2c1	12	71	68*	-14	1
CCCNC(=O)C[C@@H]1CC[C@H]2[C@@H](COc3ccc(NS(=O)(=O)c4ccccc4C)cc3C(=O)N2C)O1	.	.	-4	-21	.
Cc1noc(C)c1S(=O)(=O)Nc1ccc2c(c1)CC(=O)N([C@@H](C)CO)C[C@@H](C)[C@H](CN(C)Cc1ccc(C(=O)Nc3ccccc3N)cc1)O2	.	.	-10	-35	.
COc1ccc2cc(-c3nc4ccccc4n3C)c(=O)oc2c1	13	90*	87*	7	6
O=C(/C=C/Nc1ccc(Br)cc1F)c1ccccc1	-9	-26	.	.	-7
CC(C)(C)C(=O)[C@H]1[C@H](c2ccccc2)[C@@]2(N=C(c3ccccc3)OC2=O)C2c3ccccc3C=NN21 (stereo not given in full)	12	.	47*	8	3
CC(C)(C)c1ccc(C(=O)NCCCNC(=O)c2cccnc2)cc1	-4	12	47*	5	0
Nc1nc(CSC(=S)N2CCOCC2)nc(Nc2ccccc2)n1	45*	118*	.	.	7
CNC[C@H]1OCCCC[C@H](C)Oc2ccc(NS(=O)(=O)c3ccc(Cl)cc3)cc2C(=O)N([C@H](C)CO)C[C@@H]1C	.	.	1	-6	.
CCOC(=O)Cc1csc(NC(=O)c2cnc3sc(C)cn3c2=O)n1	3	62	47*	26	6
Cn1c2c(c(=O)n(C)c1=O)CN(Cc1ccc3c(c1)OCO3)CN2	-1	-3	-5	112*	1
COc1ccc(S(=O)(=O)N2C[C@@H](O)COC[C@@H]3O[C@@H](CC(=O)NCc4ccc(Cl)c(Cl)c4)CC[C@H]32)cc1	.	.	1	-19	.
C/C=C/c1cnc2c(c1)C(=O)N([C@@H](C)CO)C[C@@H](C)[C@H](CN(C)C(=O)Nc1ccc(OC)cc1)O2	.	.	1	-11	.
Cc1ccc(C2=NOC3(CC(=O)N(c4ccc(C)cc4)C3=O)C2)cc1 (stereo not given)	2	1	.	.	1
CN(C)c1ccc(C(=O)/C=C/c2ccco2)cc1	.	52	.	.	6
O=C(C[C@H]1CC[C@@H](NC(=O)Nc2ccccc2)[C@H](CO)O1)NCc1cccc(F)c1	.	.	1	-3	.
C[C@H](CO)N1C[C@H](C)[C@@H](CN(C)C(=O)C2CCCCC2)Oc2cc(-c3ccc(C(=O)N(C)C)cc3)ccc2S1(=O)=O	.	.	1	-15	.
O=C(Nc1ccc(Cl)cc1)c1cc(-c2cccs2)on1	0	73	4	12	2
COCC(=O)N(C)C[C@@H]1Oc2cc(-c3ccncc3)ccc2S(=O)(=O)N([C@@H](C)CO)C[C@@H]1C	.	.	0	-2	.
CCOc1ccc(CNc2ccc3c(c2)ncn3C)cc1	25	37	.	.	1
Cc1nc2ccc(C(=O)OCc3ccccc3Br)cc2nc1C	0	71	102*	12	3
CCOC(=O)c1sc(NC(=O)c2ccc3nc[nH]c3c2)nc1C	9	27	53*	-28	5
COc1ccc(/C=N/Nc2snc(SC)c2C#N)cc1OC	.	?	53*	-47	5
COC(=O)c1ccc(Nc2cc(C)nc3ccccc23)cc1	48*	.	.	.	-1
CCOc1ccc2nc(N3CCC(C(=O)N4CCN(C5CCCCC5)CC4)CC3)sc2c1	-4	-2	65*	-2	2
CCC(C)NC(=O)COCc1cc(-c2ccc3c(c2)OCO3)on1 (stereo not given)	0	-7	6	5	-1
CC(=NC1CCCCC1)c1ccc(O)cc1O	0	.	14	-6	-1
C[C@H]1CN([C@@H](C)CO)C(=O)Cc2cc(NC(=O)CCC(F)(F)F)ccc2O[C@@H]1CN(C)Cc1ccc(Oc2ccccc2)cc1	.	.	-1	?	.
